Data on eight sequences can be found in publication PMC7862700, “An all-to-all approach to the identification of sequence-specific readers for epigenetic DNA modifications on cytosine”.

Common to all, as to experiment: DAPPL (digital affinity profiling via proximity ligation, sequencing); 10 mM Tris-HCl pH 7.5, 50 mM NaCl, 1 mM DTT, 4% glycerol, room temperature, 30 min; GST-TFs on glutathione beads, 16-mer random dsDNA library, 0.1% formaldehyde crosslink after washing; high values mean tight binding
Common to all, as to conditions: protein: recombinant; tags: N-terminal GST; dsDNA, one strand shown

One test concerns the target T1, ERF (Homo sapiens, UniProt P50548 1-548).
T1 sequence: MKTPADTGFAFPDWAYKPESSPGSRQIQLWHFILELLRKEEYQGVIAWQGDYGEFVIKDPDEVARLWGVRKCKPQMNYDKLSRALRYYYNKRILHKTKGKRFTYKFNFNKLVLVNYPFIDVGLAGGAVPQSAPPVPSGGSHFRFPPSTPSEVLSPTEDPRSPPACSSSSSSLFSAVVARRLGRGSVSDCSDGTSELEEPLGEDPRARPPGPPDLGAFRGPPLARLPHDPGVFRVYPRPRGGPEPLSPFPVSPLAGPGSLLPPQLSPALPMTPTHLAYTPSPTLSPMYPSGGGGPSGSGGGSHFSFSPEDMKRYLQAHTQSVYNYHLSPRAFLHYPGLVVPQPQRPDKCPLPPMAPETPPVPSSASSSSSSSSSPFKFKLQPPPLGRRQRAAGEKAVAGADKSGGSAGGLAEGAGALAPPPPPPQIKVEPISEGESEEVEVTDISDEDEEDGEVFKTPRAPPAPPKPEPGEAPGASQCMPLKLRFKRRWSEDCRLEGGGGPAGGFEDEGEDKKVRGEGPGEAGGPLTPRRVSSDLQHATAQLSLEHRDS
A digest of the protocol: (§1)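 Each value of binding signal is a hexamer's read frequency for a factor divided by the same hexamer's frequency in the tag-only sample. Barcoded, bead-captured GST fusions of human transcription factors made in yeast were pooled with that sample and incubated with 200 nmole of a random double-stranded 16-mer DNA library in Tris/NaCl/DTT/glycerol buffer at room temperature for 30 min. Washing, 0.1% formaldehyde crosslinking, proximity ligation, PCR and Illumina NextSeq500 sequencing followed.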

The next test addresses T2, ETV3L (Homo sapiens, UniProt Q6ZN32 1-361).
T2 sequence: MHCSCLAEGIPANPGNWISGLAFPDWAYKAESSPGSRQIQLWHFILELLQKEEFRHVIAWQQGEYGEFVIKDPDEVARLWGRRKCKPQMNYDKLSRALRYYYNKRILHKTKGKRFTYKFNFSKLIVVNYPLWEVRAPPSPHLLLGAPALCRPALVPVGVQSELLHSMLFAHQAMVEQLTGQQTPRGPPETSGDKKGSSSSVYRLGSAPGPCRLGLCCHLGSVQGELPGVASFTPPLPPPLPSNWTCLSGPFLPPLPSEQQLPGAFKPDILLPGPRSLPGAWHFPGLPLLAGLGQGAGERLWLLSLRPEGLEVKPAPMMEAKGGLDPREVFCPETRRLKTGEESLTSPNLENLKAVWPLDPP
A digest of the protocol: as §1

In the next test the target is T3, ETS2 (Homo sapiens, UniProt P15036 1-469).
T3 sequence: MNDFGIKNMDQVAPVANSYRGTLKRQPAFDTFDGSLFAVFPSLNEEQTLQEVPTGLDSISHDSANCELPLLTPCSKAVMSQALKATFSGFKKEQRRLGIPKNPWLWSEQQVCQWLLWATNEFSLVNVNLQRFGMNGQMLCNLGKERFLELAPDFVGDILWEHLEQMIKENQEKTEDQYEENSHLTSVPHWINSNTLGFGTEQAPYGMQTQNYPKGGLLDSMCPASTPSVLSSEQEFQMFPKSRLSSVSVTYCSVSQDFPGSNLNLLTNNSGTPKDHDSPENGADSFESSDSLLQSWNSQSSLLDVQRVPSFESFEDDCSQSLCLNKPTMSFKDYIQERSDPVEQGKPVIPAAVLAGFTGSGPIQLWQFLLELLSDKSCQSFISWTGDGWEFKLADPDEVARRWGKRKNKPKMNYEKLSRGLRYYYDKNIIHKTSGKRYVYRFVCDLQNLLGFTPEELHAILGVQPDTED
A digest of the protocol: as §1

The target of the next test is T4, SPDEF (Homo sapiens, UniProt O95238 1-335).
T4 sequence: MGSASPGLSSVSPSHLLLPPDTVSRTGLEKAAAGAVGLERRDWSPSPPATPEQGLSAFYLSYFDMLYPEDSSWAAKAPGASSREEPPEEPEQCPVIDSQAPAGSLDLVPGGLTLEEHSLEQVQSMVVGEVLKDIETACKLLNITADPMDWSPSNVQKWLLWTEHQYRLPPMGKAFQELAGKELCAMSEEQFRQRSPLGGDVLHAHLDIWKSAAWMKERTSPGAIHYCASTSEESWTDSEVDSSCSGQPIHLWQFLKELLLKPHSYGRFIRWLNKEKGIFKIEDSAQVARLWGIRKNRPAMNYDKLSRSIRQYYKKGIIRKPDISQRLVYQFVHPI
A digest of the protocol: as §1

The target in a further test is T5, ETV7 (Homo sapiens, UniProt Q9Y603 1-341).
T5 sequence: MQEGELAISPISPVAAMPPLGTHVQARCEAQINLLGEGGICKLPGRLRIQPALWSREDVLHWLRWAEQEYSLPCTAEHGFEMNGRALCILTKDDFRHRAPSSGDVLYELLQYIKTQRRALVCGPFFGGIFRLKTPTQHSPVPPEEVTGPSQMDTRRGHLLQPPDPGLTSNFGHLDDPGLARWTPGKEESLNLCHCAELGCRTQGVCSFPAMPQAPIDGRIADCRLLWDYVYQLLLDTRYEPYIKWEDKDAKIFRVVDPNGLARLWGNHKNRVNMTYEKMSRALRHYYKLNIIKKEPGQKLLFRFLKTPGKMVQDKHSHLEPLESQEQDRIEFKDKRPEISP
A digest of the protocol: as §1

The target in a further test is T6, ETV3 (Homo sapiens, UniProt P41162-2 1-143).
T6 sequence: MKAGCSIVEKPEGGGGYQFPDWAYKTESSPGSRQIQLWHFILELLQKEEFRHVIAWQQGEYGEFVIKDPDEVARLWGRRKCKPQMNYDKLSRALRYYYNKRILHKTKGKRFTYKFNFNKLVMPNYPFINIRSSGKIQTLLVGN
A digest of the protocol:
as §1

For the next test, the target named is ETV6 (Homo sapiens, UniProt P41212 1-452). In outline: as §1
Chain of ETV6 (P41212 whole entry): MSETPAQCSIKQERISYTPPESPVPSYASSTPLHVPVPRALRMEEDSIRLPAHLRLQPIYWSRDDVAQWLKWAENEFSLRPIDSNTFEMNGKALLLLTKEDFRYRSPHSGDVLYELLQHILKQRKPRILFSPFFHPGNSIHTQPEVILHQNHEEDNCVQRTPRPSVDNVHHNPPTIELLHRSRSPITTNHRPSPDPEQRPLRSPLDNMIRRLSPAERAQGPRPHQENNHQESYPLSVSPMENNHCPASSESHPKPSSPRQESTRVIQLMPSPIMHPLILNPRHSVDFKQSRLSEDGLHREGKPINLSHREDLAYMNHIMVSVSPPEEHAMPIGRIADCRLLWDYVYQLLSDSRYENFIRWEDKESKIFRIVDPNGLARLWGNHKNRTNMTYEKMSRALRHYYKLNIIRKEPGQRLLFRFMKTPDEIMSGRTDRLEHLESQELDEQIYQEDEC

On to AGCAGC, for which the binding signal is 1.08 fold enrichment (6-mer frequency, TF over GST control) with ERF; 1.09 fold enrichment (6-mer frequency, TF over GST control) with ETV3L; 1.2 fold enrichment (6-mer frequency, TF over GST control) with ETS2; 1.02 fold enrichment (6-mer frequency, TF over GST control) with SPDEF; 1.19 fold enrichment (6-mer frequency, TF over GST control) in the test with ETV7; 1.08 fold enrichment (6-mer frequency, TF over GST control) in the test with ETV3. The binding signal in the test with ETV6 was 1.04 fold enrichment (6-mer frequency, TF over GST control).
As to TTACGC, the binding signal is 1.15 fold enrichment (6-mer frequency, TF over GST control) with ERF; 1.05 fold enrichment (6-mer frequency, TF over GST control) with ETV3L; 1.1 fold enrichment (6-mer frequency, TF over GST control) with ETS2; 1.08 fold enrichment (6-mer frequency, TF over GST control) with SPDEF; 1.02 fold enrichment (6-mer frequency, TF over GST control) with ETV7; 1.16 fold enrichment (6-mer frequency, TF over GST control) with ETV3. Also, the binding signal in the test with ETV6 is 1.11 fold enrichment (6-mer frequency, TF over GST control).
Take ATAAGC: the binding signal with ERF was 1.18 fold enrichment (6-mer frequency, TF over GST control); with ETV3L it was 1.12 fold enrichment (6-mer frequency, TF over GST control); with ETS2 it was 1.08 fold enrichment (6-mer frequency, TF over GST control); in the test with SPDEF, 1.07 fold enrichment (6-mer frequency, TF over GST control); with ETV7, 1.11 fold enrichment (6-mer frequency, TF over GST control); with ETV3, 1.11 fold enrichment (6-mer frequency, TF over GST control). For the same sequence, the binding signal with ETV6 is 1.02 fold enrichment (6-mer frequency, TF over GST control).
In the case of AGCTCA, the binding signal is 1.08 fold enrichment (6-mer frequency, TF over GST control) in the test with ERF; 1.08 fold enrichment (6-mer frequency, TF over GST control) in the test with ETV3L; 1.13 fold enrichment (6-mer frequency, TF over GST control) with ETS2; 1.08 fold enrichment (6-mer frequency, TF over GST control) in the test with SPDEF; 1.03 fold enrichment (6-mer frequency, TF over GST control) with ETV7; 1.15 fold enrichment (6-mer frequency, TF over GST control) with ETV3. For the same sequence, in the test with ETV6, the binding signal is 1.1 fold enrichment (6-mer frequency, TF over GST control).
For the sequence CTATCG, the binding signal is 1.28 fold enrichment (6-mer frequency, TF over GST control) with ERF; 1.07 fold enrichment (6-mer frequency, TF over GST control) in the test with ETV3L; 1.04 fold enrichment (6-mer frequency, TF over GST control) with ETS2; 1.04 fold enrichment (6-mer frequency, TF over GST control) with SPDEF; 1.19 fold enrichment (6-mer frequency, TF over GST control) in the test with ETV7; 1.1 fold enrichment (6-mer frequency, TF over GST control) with ETV3. For the same sequence, the binding signal with ETV6 was 1.07 fold enrichment (6-mer frequency, TF over GST control).
CGAGCT: the binding signal is 1.09 fold enrichment (6-mer frequency, TF over GST control) with ERF; 1.02 fold enrichment (6-mer frequency, TF over GST control) with ETV3L; 1.07 fold enrichment (6-mer frequency, TF over GST control) with ETS2; 1.04 fold enrichment (6-mer frequency, TF over GST control) in the test with SPDEF; 1.02 fold enrichment (6-mer frequency, TF over GST control) in the test with ETV7; 1.06 fold enrichment (6-mer frequency, TF over GST control) with ETV3. Further, the binding signal with ETV6 was 1.01 fold enrichment (6-mer frequency, TF over GST control).
Take CGATCG: the binding signal is 1.04 fold enrichment (6-mer frequency, TF over GST control) in the test with ERF; 1.03 fold enrichment (6-mer frequency, TF over GST control) with ETV3L; 1.04 fold enrichment (6-mer frequency, TF over GST control) with ETS2; 1.1 fold enrichment (6-mer frequency, TF over GST control) in the test with SPDEF; 1 fold enrichment (6-mer frequency, TF over GST control) in the test with ETV7; 1.09 fold enrichment (6-mer frequency, TF over GST control) with ETV3. In the test with ETV6, the binding signal was 1.03 fold enrichment (6-mer frequency, TF over GST control).
Regarding TTGAAC, the binding signal in the test with ERF is 1.16 fold enrichment (6-mer frequency, TF over GST control); with ETV3L it was 1.17 fold enrichment (6-mer frequency, TF over GST control); with ETS2 it was 1.17 fold enrichment (6-mer frequency, TF over GST control); with SPDEF it was 1.06 fold enrichment (6-mer frequency, TF over GST control); with ETV7 it was 1.18 fold enrichment (6-mer frequency, TF over GST control); with ETV3, 1.14 fold enrichment (6-mer frequency, TF over GST control). Besides, the binding signal with ETV6 is 1.1 fold enrichment (6-mer frequency, TF over GST control).
